Assay outcomes deposited in PubChem by several laboratories.
H9c2 protect = modulators protecting cardiomyocytes from myocardial damage. H9c2 cardiomyocytes, H2O2 injury protection, ATPLite, 2 h. protection from H2O2 cell death, % at 20 µM. hit rate 0.63% among 360,000. AID 588492;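 active means compounds giving at least 50% protection of heart cells from peroxide-induced death in the single-dose screen, raw or plate-pattern-corrected value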
PLCg1 inh = blocks human PLC-gamma1 enzyme activity. purified PLC-gamma1, fluorogenic substrate, fluorescence. inhibition, % at 12.2 µM. hit rate 0.84% among 370,000; in the data active means inhibition above about 9.5%
FAS-TE inh = FAS thioesterase (human) inhibition; P49327; inhibition, % at 15 µM; recombinant FAS-TE, OMFH fluorogenic substrate, fluorescence endpoint; hit rate 0.67% among 360,000;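 active means compounds whose normalised, plate-corrected inhibition of enzyme fluorescence in the single-dose primary screen is 50% or more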
PLCb3 inh = PLC-beta3 (human) inhibition, primary screen; inhibition, % at 12.2 µM; hit rate 0.18% among 370,000; Purified PLC-beta3, fluorogenic substrate, fluorescence; in the data active means inhibition above about 11%
FAS-TE conf = FAS thioesterase (human) inhibition, confirmation; inhibition, % at 15 µM; AID 624325; recombinant FAS-TE, OMFH fluorogenic substrate, fluorescence; shares compounds with FAS-TE inh; hit rate 45% among 2,300;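 active means compounds inhibiting the enzyme by at least 50% at 15 µM in any one of the replicates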
A number is an active result. In the library only some 2.2% were active in any assay of this set; here they are far more common.

How did CCOC1=C2[C@@H](CN(S(=O)(=O)c3ccc(C)cc3)[C@H]2c2ccc(CC)cc2)[C@H]2C(=O)N(c3ccccc3)C(=O)[C@H]2C1 do in these assays?
H9c2 protect: inactive; PLCg1 inh: inactive; FAS-TE inh: 50; PLCb3 inh: inactive; FAS-TE conf: inactive

Results for COC(=O)C1=C(C)N(C)C(=NCc2cccc(C(F)(F)F)c2)NC1c1ccc(Cl)cc1 (stereo unspecified) ?
PLCg1 inh: inactive; PLCb3 inh: inactive

Results for CCOC1=C2[C@H](c3ccccc3)N(S(=O)(=O)c3ccccc3)C[C@H]2n2c(=O)n(-c3ccccc3)c(=O)n2C1 ?
H9c2 protect: inactive; PLCg1 inh: inactive; FAS-TE inh: 73; PLCb3 inh: inactive; FAS-TE conf: inactive

Results for Cc1ccc(/C=N\NC(=O)C2CN(S(=O)(=O)c3ccccc3)CCN2S(=O)(=O)c2ccccc2)cc1 (stereo unspecified) ?
H9c2 protect: inactive; PLCg1 inh: inactive; FAS-TE inh: 81; PLCb3 inh: inactive; FAS-TE conf: inactive

What do the screens show for `COc1cc([N+](=O)[O-])cc(/C=N/NC(=O)c2cc(C)nc3ccccc23)c1O`?
H9c2 protect: inactive; PLCg1 inh: inactive; FAS-TE inh: 53.9; PLCb3 inh: inactive; FAS-TE conf: 66.6

How did COc1cc([N+](=O)[O-])cc(/C=N/NC(=O)c2cncc(Br)c2)c1O do in these assays?
H9c2 protect: inactive; PLCg1 inh: inactive; FAS-TE inh: 58.6; PLCb3 inh: inactive; FAS-TE conf: 70.6

Results for CC12C(=O)N(c3cccc(OC(=O)c4ccco4)c3)C(=O)C1C1c3ccccc3C2c2ccccc21 (stereo unspecified) ?
H9c2 protect: inactive; PLCg1 inh: inactive; FAS-TE inh: inactive; PLCb3 inh: inactive

What do the screens show for `N#Cc1c(-c2ccccc2)c(-c2ccccc2)nn(CC(=O)NNC(=O)Nc2ccc(Cl)cc2)c1=O`?
H9c2 protect: inactive; PLCg1 inh: inactive; FAS-TE inh: 76; PLCb3 inh: inactive; FAS-TE conf: 78

Results for Cc1cc(/C=C(\C#N)C(=O)Nc2ccc(F)cc2)c(C)n1-c1ccc(N2CCOCC2)c([N+](=O)[O-])c1 ?
H9c2 protect: inactive; PLCg1 inh: inactive; FAS-TE inh: 62; PLCb3 inh: inactive; FAS-TE conf: inactive

Results for O=C(CNS(=O)(=O)c1ccc(F)cc1)N1CCN(c2ccccn2)CC1 ?
PLCg1 inh: inactive; PLCb3 inh: inactive

How did O=C(Nc1c(-c2ccc(F)c(F)c2)nc2ncccn12)C1CC1 do in these assays?
PLCg1 inh: inactive; PLCb3 inh: inactive

Results for COC(=O)N1CCCCC1c1cc(C(=O)NCc2cccnc2)no1 (stereo unspecified) ?
H9c2 protect: inactive; PLCg1 inh: inactive; FAS-TE inh: inactive; PLCb3 inh: inactive

Results for COC(=O)c1cc2c(c3c4ccccc4n(S(=O)(=O)c4ccc(OC)cc4)c13)C(=O)N(Cc1ccccc1OC)C2 ?
PLCg1 inh: inactive; PLCb3 inh: inactive

What do the screens show for `C=CCNC(=S)N1C[C@H]2CON(C)[C@H]2C[C@H]1c1ccccc1Br`?
PLCg1 inh: inactive; PLCb3 inh: inactive

Results for NS(=O)(=O)c1cccc(NC(=O)COC(=O)CC2Sc3ccccc3NC2=O)c1 (stereo unspecified) ?
H9c2 protect: inactive; PLCg1 inh: inactive; FAS-TE inh: inactive; PLCb3 inh: inactive

Results for Cc1cccc(COC[C@H](Cc2ccccc2)N2CCN(C(=O)c3ccc(C(F)(F)F)cc3)CCC2=O)c1 ?
PLCg1 inh: inactive; FAS-TE inh: inactive; PLCb3 inh: inactive

How did COc1ccc(/C=N/Nc2nc(Nc3ccccc3)nc(N3CCCC3)n2)cc1[N+](=O)[O-] do in these assays?
H9c2 protect: inactive; PLCg1 inh: inactive; FAS-TE inh: inactive; PLCb3 inh: inactive

What do the screens show for `c1ccc2c(c1)[nH]c1ccccc12`?
H9c2 protect: inactive; PLCg1 inh: inactive; FAS-TE inh: inactive; PLCb3 inh: inactive

What do the screens show for `CN(CC(=O)Nc1cccc(F)c1)C(=O)CNC(=O)Cc1cccc2ccccc12`?
H9c2 protect: inactive; PLCg1 inh: inactive; FAS-TE inh: inactive; PLCb3 inh: inactive

How did CCOc1ccc(NC(=O)CN(C)C(=O)CCNC(=O)c2ccccc2Cl)cc1OCC do in these assays?
H9c2 protect: inactive; PLCg1 inh: inactive; FAS-TE inh: inactive; PLCb3 inh: inactive

How did COC(=O)C1=C(C)N(CC(C)C)C(=S)NC1c1cccc(F)c1 (stereo unspecified) do in these assays?
PLCg1 inh: inactive; PLCb3 inh: inactive

How did Cc1ccc(C)c(C(=O)COC(=O)c2cc([N+](=O)[O-])ccc2NCCO)c1 do in these assays?
H9c2 protect: inactive; PLCg1 inh: inactive; FAS-TE inh: 62; PLCb3 inh: inactive; FAS-TE conf: inactive

How did N#Cc1cc(-c2ccccc2)cn(Cc2c(Cl)cccc2Cl)c1=O do in these assays?
H9c2 protect: inactive; PLCg1 inh: inactive; FAS-TE inh: 62.3; PLCb3 inh: inactive; FAS-TE conf: 24.8

Results for Cc1ccc(-c2nnc3ccc(SCC(=O)N4CCCc5ccccc54)nn23)cc1 ?
H9c2 protect: 105.1; PLCg1 inh: inactive; FAS-TE inh: 73.7; PLCb3 inh: inactive; FAS-TE conf: 70.0

How did COc1ccc2nc(N3CCCCC3)c(/C=C3\SC(=S)NC3=O)cc2c1 do in these assays?
H9c2 protect: inactive; PLCg1 inh: inactive; FAS-TE inh: 62; PLCb3 inh: inactive; FAS-TE conf: inactive

What do the screens show for `COc1ccc(C(=O)Cc2ccccc2)cc1OC`?
H9c2 protect: inactive; PLCg1 inh: inactive; FAS-TE inh: inactive; PLCb3 inh: inactive

What do the screens show for `COc1cc(OC)c(N2CC(C(=O)NCCC3=CCCCC3)CC2=O)cc1Cl` (stereo unspecified)?
H9c2 protect: inactive; PLCg1 inh: inactive; FAS-TE inh: 61; PLCb3 inh: inactive; FAS-TE conf: 67

Results for CCOC(OCC)P(=O)(CNC(c1ccccc1)(c1ccccc1)c1ccccc1)OCC (stereo unspecified) ?
PLCg1 inh: inactive; PLCb3 inh: inactive

How did O=C1CCc2cc(S(=O)(=O)N3CCN(Cc4cccc5c4OCO5)CC3)ccc2N1 do in these assays?
PLCg1 inh: inactive; PLCb3 inh: inactive

Results for O=C(O)CN1C(=O)/C(=C\c2cccc(OCc3ccc(Cl)cc3Cl)c2)SC1=S ?
H9c2 protect: inactive; PLCg1 inh: inactive; FAS-TE inh: 59; PLCb3 inh: inactive; FAS-TE conf: inactive

What do the screens show for `FC(F)(F)c1cccc(NC(=S)Nc2ccc(Cl)cc2Cl)c1`?
H9c2 protect: inactive; PLCg1 inh: inactive; FAS-TE inh: inactive; PLCb3 inh: inactive

How did CN(c1ccccc1)S(=O)(=O)c1ccc(NC(=O)c2ccccc2)cc1 do in these assays?
H9c2 protect: inactive; PLCg1 inh: inactive; FAS-TE inh: inactive; PLCb3 inh: inactive

How did C[C@@H]1CCCCO[C@@H](CN(C)S(=O)(=O)c2cccs2)[C@@H](C)CN([C@H](C)CO)C(=O)c2cc(NS(=O)(=O)c3ccccc3)ccc2O1 do in these assays?
H9c2 protect: inactive; PLCg1 inh: inactive; FAS-TE inh: 63; PLCb3 inh: inactive; FAS-TE conf: inactive

How did COC(=O)c1ccccc1NC(=S)N(Cc1ccc2c(c1)OCO2)Cc1cc2cc(OC)ccc2[nH]c1=O do in these assays?
H9c2 protect: inactive; PLCg1 inh: inactive; FAS-TE inh: 67.8; PLCb3 inh: inactive; FAS-TE conf: inactive

How did CS(=O)(=O)c1ccc(-c2csc(-c3cccnc3)n2)cc1 do in these assays?
H9c2 protect: inactive; PLCg1 inh: inactive; FAS-TE inh: 58; PLCb3 inh: inactive; FAS-TE conf: 50
